Measurements from PMC11006913.

Experiments:
Assay in all cases: PBM; 200 nM protein, PBS
Settings in all cases: dsDNA, one strand shown
[1] = molecular target: HESX1 (Homo sapiens, UniProt Q9UBX0 95-180, R165K)
[2] = molecular target: HOXB4 (Homo sapiens, UniProt P17483 148-234)
[3] = molecular target: SHOX (Homo sapiens, UniProt O15266 103-189)
[4] = molecular target: HESX1 (Homo sapiens, UniProt Q9UBX0 95-180)
[5] = molecular target: HOXA4 (Homo sapiens, UniProt Q00056 201-287, R217L)
[6] = molecular target: HOXB4 (Homo sapiens, UniProt P17483 148-234, V174I)
Sequence of HOXB4 (Homo sapiens, UniProt P17483 148-234, V174I) (P17483 148-234 V174I): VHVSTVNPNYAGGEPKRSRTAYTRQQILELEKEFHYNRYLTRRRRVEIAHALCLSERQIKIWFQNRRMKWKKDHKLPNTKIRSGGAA

[7] = molecular target: MSX2 (Homo sapiens, UniProt P35548 130-214, R199I)
Sequence of MSX2 (Homo sapiens, UniProt P35548 130-214, R199I) (P35548 130-214 R199I): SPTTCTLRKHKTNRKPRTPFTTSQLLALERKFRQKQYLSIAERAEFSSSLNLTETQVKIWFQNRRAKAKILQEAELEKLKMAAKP

[8] = molecular target: ALX3 (Homo sapiens, UniProt O95076 139-225, N203Q)
Sequence of ALX3 (Homo sapiens, UniProt O95076 139-225, N203Q) (O95076 139-225 N203Q): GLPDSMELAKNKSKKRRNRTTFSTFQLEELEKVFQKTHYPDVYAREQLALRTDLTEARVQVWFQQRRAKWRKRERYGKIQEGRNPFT

[9] = molecular target: SHOX (Homo sapiens, UniProt O15266 103-189, R173C)
Sequence of SHOX (Homo sapiens, UniProt O15266 103-189, R173C) (O15266 103-189 R173C): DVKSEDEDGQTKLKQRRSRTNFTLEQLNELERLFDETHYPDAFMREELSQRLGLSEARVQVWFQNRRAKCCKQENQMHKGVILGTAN

[10] = molecular target: ALX3 (Homo sapiens, UniProt O95076 139-225)
Sequence of ALX3 (Homo sapiens, UniProt O95076 139-225) (O95076 139-225): as the sequence (O95076 139-225 N203Q) above, with Q65N counted along it

[11] = molecular target: PROP1 (Homo sapiens, UniProt O75360 56-141)
Sequence of PROP1 (Homo sapiens, UniProt O75360 56-141) (O75360 56-141): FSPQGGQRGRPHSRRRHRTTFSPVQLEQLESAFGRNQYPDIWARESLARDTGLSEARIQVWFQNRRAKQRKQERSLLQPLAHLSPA

[12] = molecular target: HESX1 (Homo sapiens, UniProt Q9UBX0 95-180, R109Q)
Sequence of HESX1 (Homo sapiens, UniProt Q9UBX0 95-180, R109Q) (Q9UBX0 95-180 R109Q): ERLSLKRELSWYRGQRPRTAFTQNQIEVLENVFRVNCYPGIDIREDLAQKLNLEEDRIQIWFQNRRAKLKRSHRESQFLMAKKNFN

[13] = molecular target: PROP1 (Homo sapiens, UniProt O75360 56-141, R99H)
Sequence of PROP1 (Homo sapiens, UniProt O75360 56-141, R99H) (O75360 56-141 R99H): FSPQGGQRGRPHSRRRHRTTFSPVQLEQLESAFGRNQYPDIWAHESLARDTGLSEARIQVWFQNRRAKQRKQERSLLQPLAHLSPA

[14] = molecular target: ALX3 (Homo sapiens, UniProt O95076 139-225, L168Q)
Sequence of ALX3 (Homo sapiens, UniProt O95076 139-225, L168Q) (O95076 139-225 L168Q): as the sequence (O95076 139-225 N203Q) above, with L30Q, Q65N counted along it

[15] = molecular target: HESX1 (Homo sapiens, UniProt Q9UBX0 95-180, P111T)
Sequence of HESX1 (Homo sapiens, UniProt Q9UBX0 95-180, P111T) (Q9UBX0 95-180 P111T): as the sequence (Q9UBX0 95-180 R109Q) above, with Q15R, P17T counted along it

[16] = molecular target: ALX3 (Homo sapiens, UniProt O95076 139-225, L168V)
Sequence of ALX3 (Homo sapiens, UniProt O95076 139-225, L168V) (O95076 139-225 L168V): as the sequence (O95076 139-225 N203Q) above, with L30V, Q65N counted along it

[17] = molecular target: PROP1 (Homo sapiens, UniProt O75360 56-141, F88S)
Sequence of PROP1 (Homo sapiens, UniProt O75360 56-141, F88S) (O75360 56-141 F88S): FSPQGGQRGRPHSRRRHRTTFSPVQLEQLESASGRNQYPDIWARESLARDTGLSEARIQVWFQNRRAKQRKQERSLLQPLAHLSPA

[18] = molecular target: MSX2 (Homo sapiens, UniProt P35548 130-214, F161Y)
Sequence of MSX2 (Homo sapiens, UniProt P35548 130-214, F161Y) (P35548 130-214 F161Y): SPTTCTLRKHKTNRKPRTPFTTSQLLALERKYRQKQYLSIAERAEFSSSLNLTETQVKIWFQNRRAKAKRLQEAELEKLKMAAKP

[19] = molecular target: HESX1 (Homo sapiens, UniProt Q9UBX0 95-180, F115L)
Sequence of HESX1 (Homo sapiens, UniProt Q9UBX0 95-180, F115L) (Q9UBX0 95-180 F115L): as the sequence (Q9UBX0 95-180 R109Q) above, with Q15R, F21L counted along it

[20] = molecular target: ALX3 (Homo sapiens, UniProt O95076 139-225, N203S)
Sequence of ALX3 (Homo sapiens, UniProt O95076 139-225, N203S) (O95076 139-225 N203S): as the sequence (O95076 139-225 N203Q) above, with Q65S counted along it

Sequence of SHOX (Homo sapiens, UniProt O15266 103-189) (O15266 103-189): as the sequence (O15266 103-189 R173C) above, with C71R counted along it
Sequence of HESX1 (Homo sapiens, UniProt Q9UBX0 95-180, R165K) (Q9UBX0 95-180 R165K): as the sequence (Q9UBX0 95-180 R109Q) above, with Q15R, R71K counted along it
Sequence of HESX1 (Homo sapiens, UniProt Q9UBX0 95-180) (Q9UBX0 95-180): as the sequence (Q9UBX0 95-180 R109Q) above, with Q15R counted along it
Sequence of HOXB4 (Homo sapiens, UniProt P17483 148-234) (P17483 148-234): as the sequence (P17483 148-234 V174I) above, with I27V counted along it
Sequence of HOXA4 (Q00056 201-287 R217L): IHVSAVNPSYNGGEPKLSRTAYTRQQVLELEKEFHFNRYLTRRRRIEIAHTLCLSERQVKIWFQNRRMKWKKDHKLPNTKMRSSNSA

Sequence	binding signal [1]	binding signal [2]	binding signal [3]	binding signal [4]	binding signal [5]	binding signal [6]	binding signal [7]	binding signal [8]	binding signal [9]	binding signal [10]	binding signal [11]	binding signal [12]	binding signal [13]	binding signal [14]	binding signal [15]	binding signal [16]	binding signal [17]	binding signal [18]	binding signal [19]	binding signal [20]
TAATTACA	12.5 upbm affinity estimate (log intensity, higher = more binding, comparable within an allelic series)	13.6 upbm affinity estimate (log intensity, higher = more binding, comparable within an allelic series)	12.1 upbm affinity estimate (log intensity, higher = more binding, comparable within an allelic series)	12.6 upbm affinity estimate (log intensity, higher = more binding, comparable within an allelic series)	12.9 upbm affinity estimate (log intensity, higher = more binding, comparable within an allelic series)	14.4 upbm affinity estimate (log intensity, higher = more binding, comparable within an allelic series)	13.1 upbm affinity estimate (log intensity, higher = more binding, comparable within an allelic series)	8.51 upbm affinity estimate (log intensity, higher = more binding, comparable within an allelic series)	9.87 upbm affinity estimate (log intensity, higher = more binding, comparable within an allelic series)	12.7 upbm affinity estimate (log intensity, higher = more binding, comparable within an allelic series)	11.8 upbm affinity estimate (log intensity, higher = more binding, comparable within an allelic series)	9.27 upbm affinity estimate (log intensity, higher = more binding, comparable within an allelic series)	11.5 upbm affinity estimate (log intensity, higher = more binding, comparable within an allelic series)	10.8 upbm affinity estimate (log intensity, higher = more binding, comparable within an allelic series)	11.1 upbm affinity estimate (log intensity, higher = more binding, comparable within an allelic series)	10.3 upbm affinity estimate (log intensity, higher = more binding, comparable within an allelic series)	7.98 upbm affinity estimate (log intensity, higher = more binding, comparable within an allelic series)	13.7 upbm affinity estimate (log intensity, higher = more binding, comparable within an allelic series)	7.89 upbm affinity estimate (log intensity, higher = more binding, comparable within an allelic series)	8.62 upbm affinity estimate (log intensity, higher = more binding, comparable within an allelic series)
CTTAATTA	13.6 upbm affinity estimate (log intensity, higher = more binding, comparable within an allelic series)	13.5 upbm affinity estimate (log intensity, higher = more binding, comparable within an allelic series)	13.2 upbm affinity estimate (log intensity, higher = more binding, comparable within an allelic series)	13.4 upbm affinity estimate (log intensity, higher = more binding, comparable within an allelic series)	13.1 upbm affinity estimate (log intensity, higher = more binding, comparable within an allelic series)	14.2 upbm affinity estimate (log intensity, higher = more binding, comparable within an allelic series)	13.1 upbm affinity estimate (log intensity, higher = more binding, comparable within an allelic series)	8.7 upbm affinity estimate (log intensity, higher = more binding, comparable within an allelic series)	10.8 upbm affinity estimate (log intensity, higher = more binding, comparable within an allelic series)	12.9 upbm affinity estimate (log intensity, higher = more binding, comparable within an allelic series)	12.1 upbm affinity estimate (log intensity, higher = more binding, comparable within an allelic series)	10.5 upbm affinity estimate (log intensity, higher = more binding, comparable within an allelic series)	12.1 upbm affinity estimate (log intensity, higher = more binding, comparable within an allelic series)	11.4 upbm affinity estimate (log intensity, higher = more binding, comparable within an allelic series)	12.3 upbm affinity estimate (log intensity, higher = more binding, comparable within an allelic series)	11.1 upbm affinity estimate (log intensity, higher = more binding, comparable within an allelic series)	8.21 upbm affinity estimate (log intensity, higher = more binding, comparable within an allelic series)	13.6 upbm affinity estimate (log intensity, higher = more binding, comparable within an allelic series)	8.38 upbm affinity estimate (log intensity, higher = more binding, comparable within an allelic series)	8.85 upbm affinity estimate (log intensity, higher = more binding, comparable within an allelic series)
